# Compound activity as filed in PubChem BioAssay.
# IL1B secr inh = qHTS for Inhibitors of Inflammasome Signaling: IL-1-beta AlphaLISA Primary Screen. activity change, % at 57.5 µM. actives 4.7% (n = 360,000). AID 743279, 2014. THP-1 LPS/ATP IL-1B secretion, AlphaLISA, 16 h; stronger effect = lower value; in the data active = activity change below about -50%; inconclusive = mostly about -30% to -49%; also: % is scaled to controls: 0 for no effect and ±100 for the full control effect
#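 Secreted IL-1B measured by AlphaLISA bead assay after 16 h compound exposure of THP-1 cells; compounds (final up to 57.5 uM) added 1 h before LPS (250 ng/mL) and ATP (1.25 mM) stimulation; lower signal means less secretion.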
# KB-V1 cytotox = qHTS assay for MDR1-selective chemotherapeutics: Primary screen using the drug-selected MDR subline cells KB-V1 | AID 1347076, 2019 | actives 3.4% (n = 400,000) | KB-V1 MDR cells viability, CellTiter-Glo, 72 h | Potency, µM (series often up to 46.1 µM), usual class: cytotoxic; also: potency is read from the fitted curve at half-maximal effect; % is scaled to controls: 0 for no effect and ±100 for the full control effect; nearly all actives have a fitted effect of over 60% in size
#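 KB-V1 cells (P-gp-expressing MDR subline of KB-3-1) in phenol-red-free DMEM with 10% FBS were exposed to library compounds over a concentration series for 72 h at 37 degrees C. Viability read by CellTiter-Glo luminescence; concentration-effect curves fitted after normalization.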
# KB-3-1 tox = qHTS assay for MDR1-selective chemotherapeutics: Primary screen using the parental adenocarcinoma cell KB-3-1; KB-3-1 viability, CellTiter-Glo ATP luminescence, 72 h; Potency, µM (highest dose often 46.1 µM), most hits filed as cytotoxic; actives 1.4% (n = 400,000); AID 1347075, 2019; also: potency is read from the fitted curve at half-maximal effect; % is scaled to controls: 0 for no effect and ±100 for the full control effect; nearly all actives have a fitted effect of over 60% in size
#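 Parental KB-3-1 adenocarcinoma cells in phenol-red-free DMEM with 10% FBS were pin-treated with compounds at several concentrations, incubated 72 h at 37 °C, and viability read by CellTiter-Glo luminescence; concentration-effect curves were fitted after normalization.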
# SW480 rerep = A quantitative high throughput screen for small molecules that induce DNA re-replication in SW480 colon adenocarcinoma cells | SW480 DNA re-replication, Hoechst DNA content imaging, 48 h | Potency, µM (highest dose often 46.1 µM), for the others: at the top dose re-replication activation, actives largely listed as activators | actives 1.8% (n = 340,000); also: potency is read from the fitted curve at half-maximal effect; % of control where 0% means no effect; nearly all actives have a fitted effect of over 55% in size
#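 First, 250 cells per well were seeded. Next, compound or vehicle (23 nL) was pinned in, plates sat 48 hr at 37 C. Finally Hoechst was added for 40 min before fluorescence scanning.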
# MCF10A rerep = A quantitative high throughput screen for small molecules that induce DNA re-replication in MCF 10a normal breast cells. actives 2.9% (n = 350,000). Potency, µM (titrated, usually from 46.1 µM), inactives show top-dose activity, positive = re-replication, most hits filed as activators. MCF 10A DNA re-replication, Hoechst nuclear intensity, 48 h. AID 624296, 2012; also: potency is read from the fitted curve at half-maximal effect; % of control where 0% means no effect; nearly all actives have a fitted effect of over 50% in size
# * marks the source's active call; other numbers are inactive results; i = inactive; u = inconclusive; x = no result shown; [ ] = remark or other dose. Compounds with a hit are over-represented: about 9.9% of the library has one in this group of screens. Unless noted, calls follow the shape of the dose curve; as a rule, active = well fitted curve in the direction sought with a large enough effect; inconclusive = small, poorly fitted or top-dose-only effect, or another doubt; inactive = no such curve, though single readings can be large; an effect the other way counts as inactive or inconclusive.
SMILES,IL1B secr inh,KB-V1 cytotox,KB-3-1 tox,SW480 rerep,MCF10A rerep
Cc1cc(=O)oc2cc(Oc3ncccc3[N+](=O)[O-])ccc12,2.7,i,i,-1.8%,-4.7%
Cc1cccn2c(=O)c3cc(C(=O)NC4CCCC4)c(=N)n(Cc4ccc(F)cc4)c3nc12,15.9,i,i,4.61µM*,2.31µM*
O=c1cc(-c2ccc(O)cc2)oc2ccc3ccccc3c12,-21.7,u,u,19.7%,18.4µM*
CCN1c2ccccc2-c2nc(SCC(=O)Nc3c(C)cc(C)cc3C)ncc2S1(=O)=O,x,4.61µM*,10.3µM*,x,x
CN(C)C(=S)Oc1ccccc1C1(C)OCCO1,-15.7,i,i,x,x
CCOC(=O)C(CC)n1cnc2c(nnn2-c2cccc(OC)c2)c1=O (stereo not drawn),37.9,i,i,-0.8%,1.0%
Cc1ccc2nc(-c3ccc(NS(=O)(=O)c4ccc(F)c(F)c4)cc3)sc2c1,-51.4*,i,i,u,10.3µM*
COc1cc(OC)c(Nc2nc3ccccc3nc2-n2nc(C)cc2C)cc1Cl,x,i,i,x,x
O=[N+]([O-])c1cc(C(F)(F)F)cc([N+](=O)[O-])c1NCCNC(=S)Nc1cccc(F)c1,-52.9*,i,i,0.6%,-2.1%
COc1ccccc1NC(=O)C1C2C=CC(C2)C1C(=O)NCc1cccnc1 (stereo not drawn),0.0,i,i,-13.5%,4.61µM*
O=C(/C=C/c1ccccc1)Nc1ccc(Cl)cn1,0.0,u,18.4µM*,14.6µM*,u
COC(=O)c1ccccc1NC(=O)Cn1ncc2c(C)n(Cc3ccc(F)cc3)c(C)c2c1=O,x,i,i,x,x
COC(=O)[C@@]1(Cc2ccc(F)cc2)[C@H]2c3cc(C(=O)N(C)C)n(CCF)c3C[C@H]2CN1C(=O)c1ccccc1,-26.9,u,i,x,x
O=C(NN1C(=O)c2ccccc2NC1c1ccc([N+](=O)[O-])o1)c1ccccc1 (stereo not drawn),-76.3*,i,i,u,u
OCc1ccccc1-c1cnc2cccnn12,23.2,i,i,x,x
O=C(Nc1ccnn1C1CCN(C/C=C/c2ccccc2)CC1)c1cccc(F)c1,-52.9*,i,i,2.0%,3.9%
CCOC(=O)c1c(-c2ccccc2Cl)csc1NC(=O)CSc1nc(C)cc(=O)[nH]1,0.0,u,i,23.1µM*,u
CCCC1=Nc2cc(C(=O)N3CCN(c4ccccn4)CC3)ccc2Sc2ccc(C)cc21,-50.0*,i,i,4.5%,u
CCCCC(=O)N/N=C(/C)C1=C(C)C(C)(C)OC1=O,8.5,i,i,-2.6%,2.8%
CN(C)c1ccc2c3c(ccc(N(C)C)c13)C(=O)OC2,54.1,i,u,u,-1.8%
Cc1cc(C(=O)NNC(=S)NC(C)c2ccccc2)c2ccccc2n1 (stereo not drawn),-7.1,i,i,-0.2%,6.7%
Cc1cccc(C)c1OCC(=O)Nc1c(C(=O)c2ccccc2)oc2ccccc12,x,i,i,x,x
O=c1c(Cl)cc(Cl)nn1-c1ccccc1,-100.0*,u,u,u,5.8µM*
COc1cc(C(=O)c2ccc3c(c2)OCO3)cc(OC)c1OC,23.0,3.26µM*,4.61µM*,2.06µM*,u
COc1ccc(C(=O)Nc2c(Cl)cc(Cl)cc2C(=O)NCc2ccco2)cc1,10.4,7.31µM*,i,2.5%,6.9%
SMILES,IL1B secr inh,KB-V1 cytotox,KB-3-1 tox,SW480 rerep,MCF10A rerep
O=C(Nc1csc(Cc2c(Cl)cccc2Cl)n1)NN1CCOCC1,-84.2*,i,i,-3.7%,20.2%
COc1cccc(-c2nnc(NC(=O)CCS(=O)(=O)c3ccc(F)cc3)o2)c1,u,i,i,x,x
CCN(CC)S(=O)(=O)c1ccc(NC(=O)COC(=O)CNS(=O)(=O)/C=C/c2ccccc2)cc1,-8.3,i,i,x,-0.7%
Cc1ccc(N(CC(=O)NCc2ccc(Cl)cc2)S(C)(=O)=O)cc1,11.6,i,i,-5.1%,-5.6%
Cc1c(NC(=O)c2ccccc2NS(=O)(=O)c2ccc(Br)cc2)c(=O)n(-c2ccccc2)n1C,1.1,23.1µM*,i,3.5%,12.8%
CCCN(CCC)C(=O)c1ccc2nc(-c3ccc(OC)c(OC)c3)c(-c3ccc(OC)c(OC)c3)nc2c1,-12.4,i,i,-3.9%,8.8%
Cc1cc(NC(=O)c2cc(-c3ccncc3)nc3c(C)cccc23)no1,37.2,3.66µM*,3.26µM*,6.51µM*,u
CC1CN(Cc2ccccc2)C(=O)N(c2ccccc2)C1=O (stereo not drawn),4.7,x,x,-0.2%,1.3%
CCN=C1NN=C(c2cc(C)n(CCc3ccccc3)c2C)CS1,5.2,u,i,12.9%,u
CCC1CCCCN1C(=O)COC(=O)c1cc(=O)[nH]c2ccccc12 (stereo not drawn),3.3,18.4µM*,i,-4.9%,0.0%
COCOc1cc(O)c(C(=O)/C=C/c2ccccc2)c(OCOC)c1,-103.1*,i,i,u,u
CCOc1ccc(N(CC(=O)N2CCC(Cc3ccccc3)CC2)S(C)(=O)=O)cc1,0.0,u,i,u,-11.3%
O=C(NN=Cc1ccccc1O)c1cccc([N+](=O)[O-])c1,160.0,u,u,0.581µM*,1.4%
COc1ccccc1C(=O)NC(=O)COC(=O)Cn1cnc2c1c(=O)n(C)c(=O)n2C,33.1,i,i,-16.8%,10.6%
CSc1nc(N)nc(SCC(=O)Nc2ccc(Cl)cc2)c1C#N,-77.7*,i,u,-4.4%,0.5%
CN(CC(=O)Nc1ccc(F)c(Cl)c1)S(=O)(=O)c1ccc2c(c1)n(C)c(=O)c(=O)n2C,-2.2,i,i,-27.3%,-3.1%
COc1ccc(-n2c(SCC(=O)NC3CCCCC3)nc3ccsc3c2=O)cc1,0.0,2.06µM*,i,-7.7%,0.1%
CCOc1cc(CNCCO)cc(Br)c1OCc1ccc(Cl)cc1,-15.9,u,u,u,u
CCOC(=O)c1cnc2c(C)cc(C)cc2c1NCCCN1CCOCC1,-70.8*,u,i,26.3%,6.2%
O=C(NC(c1ccccc1)c1ccccc1)c1cccc(S(=O)(=O)NCc2ccccc2)c1,-18.8,i,i,u,20.1%
Cc1ccc2cc3c(nc2c1)OCC3,-16.0,i,i,8.2µM*,-5.3%
Cc1cc(N/N=C/c2cccc(Cl)c2)nc(NCc2ccccc2)n1,-77.2*,u,u,5.5%,u
CC1(C(=O)Nc2cccnc2)Cc2c(-c3cccc(C(F)(F)F)c3)ccnc2O1 (stereo not drawn),-4.2,i,i,x,x
CN(CCO)C1=NS(=O)(=O)c2cc([N+](=O)[O-])ccc21,15.9,i,i,u,u
